This test has as its target Genome polyprotein (Dengue virus type 2 (strain 16681-PDK53)) (UniProt P29991). In words: Dengue-2 NS5 methyltransferase inhibitors, primary screen, biochemical, confirmation dose response (AID 588689). Conditions: Dengue-2 NS5 methyltransferase capping enzyme assay, at 25 µM, stronger effect = higher value.
Where [1] appears, read: measured here: pilot screen replicate inhibition.

In all, about 340,000 compounds went through this assay and about 1,000 (0.29%) were called active. Cut-off read from the data, not from the text of the source: inconclusive = inhibition above about 29% without an active follow-up result; inactive = below that. Only a sample is shown. Measured potencies and affinities stand elsewhere.

By inhibition is commonly meant the relative decrease from the control value, in per cent. Regarding `O=C(CSc1nncn1-c1ccccc1)N1CCCC1`, the inhibition is -4.17% (inactive).
In the case of `CCc1ccc(NC(=O)C2CCCN(S(=O)(=O)c3ccc4c(c3)CCCN4C(C)=O)C2)cc1` (stereo not given), the inhibition is 2.65% (inactive).
As for `CC(C)C(O)P(=O)(OCc1ccccc1)c1ccc(N(C)C)cc1` (stereo not given), the inhibition was 1.35% (inactive). Further, the inhibition under setting [1] was -3.66%.
With `CCOC(=O)C1CCCN1C(=O)c1ccc(OC)c(Br)c1` (stereo not given), the inhibition was 0% (inactive).
With `Cc1[nH]c2ccc(Br)cc2c(=S)c1C/C=C/Cl`, the inhibition was 0% (inactive).
On the same count and under the same terms, in the case of `CC(=O)c1c(C)oc2c1cc(O)c1ccccc12` it was -5.41% (inactive).
Regarding `CC(=O)c1coc2c1cc(O)c1ccccc12`, the inhibition was -0.78% (inactive).
In the case of `CCN(C(=O)CCN1C(=O)c2ccccc2S1(=O)=O)c1ccccc1`, the inhibition is -2.22% (inactive).
On the same count and under the same terms, in the case of `COc1ccc(C(=O)N2CCOC2CNC(=O)C(=O)NCc2ccc(C)cc2)cc1` (stereo not given) it was 1.73% (inactive); in that of `CSc1nc(-c2ccccc2)nc(NC(=O)C(C)C)c1C(C)=O`, -10.3% (inactive); in that of `O=C(NC1CC2CCCC(C1)N2S(=O)(=O)c1ccccc1)c1ccco1` (stereo not given), 1.41% (inactive).
On to `CSCC[C@H](NC(=O)c1cccs1)c1nnc2ccccn12`, for which the inhibition was 5.35% (inactive).
For `COc1ccc(S(=O)(=O)Nc2cc3c(C(C)=O)c(C)oc3c3ccccc23)cc1`, the inhibition is -1.56% (inactive).
As to `CCOC(=O)c1c(C)oc2ccc(NS(=O)(=O)c3ccc(C(=O)O)cc3)cc12`, the inhibition is 4.37% (inactive).
Still for that read-out and setting: for `CC(=O)c1c(C)oc2c1cc(NS(=O)(=O)c1ccc(C(=O)O)cc1)c1ccccc12` the value was 15.7% (inactive); for `Cc1oc2c(cc(NS(=O)(=O)c3ccc(F)cc3)c3ccccc32)c1C(=O)O`, 11.6% (inactive); for `O=C(Cn1cnc2ccccc2c1=O)NCC(=O)N1CCN(Cc2ccc3c(c2)OCO3)CC1`, -2.08% (inactive).
For the molecule `Cc1cccc(NC(=O)Nc2cnccn2)c1`, the inhibition was -2.65% (inactive).
On to `Cn1c(=O)c2c(ncn2CCC(=O)N/N=C/c2cccnc2)n(C)c1=O`, for which the inhibition was 0.78% (inactive).
With `CN1C(=O)N(c2ccc(Cl)cc2)C(C)(O)CC1(C)C` (stereo not given), the inhibition was -7.17% (inactive).
In the case of `COc1cc2cccc(OC)c(=O)c2c(O)c1OC`, the inhibition was -2.72% (inactive).
Consider `Oc1cccc2cc3cccc(O)c3c(O)c12`, for which the inhibition is -2.2% (inactive).
Turning to `O=C(COC(=O)CCC(=O)c1cccs1)NCCc1ccccc1`, the inhibition was 10.1% (inactive).
Take `Cc1cccc(NC(=O)c2cccc(NC(=O)c3ccco3)c2)c1`: the inhibition was -3.49% (inactive).
As to `O=c1c2c(C(F)(F)F)cc(C(F)(F)F)nc2[nH]n1-c1ccccc1`, the inhibition is 12% (inactive).
With `Cc1cc(-c2ccccc2)nc2[nH]n(-c3ccccc3)c(=O)c12`, the inhibition was 14.4% (inactive).
Take `COC(C(=O)Nc1ccccc1C(=O)N1CCOCC1)c1ccccc1` (stereo not given): the inhibition is -4.55% (inactive).
Consider `CN1C(=O)C(C)(C)c2cc(S(=O)(=O)NCc3ccc(Cl)cc3)ccc21`, for which the inhibition is 0% (inactive).
As for `O=C(O)/C(=C\c1ccccc1)c1ccccc1`, the inhibition is -3.95% (inactive).
Turning to `O=C(O)c1cc(=O)c2c(Cl)cc(Cl)cc2[nH]1`, the inhibition was -1.47% (inactive).
The same measure, in the same setting: in the case of `COc1ccc(C(=O)Nc2ccc3nc(N4CCOCC4)sc3c2)cc1OC` it was -1.84% (inactive); in that of `c1csc(-c2cc(N3CCCCC3)c3ccccc3n2)c1`, -2.61% (inactive).
With `O=c1c2ccccc2nc(/C=C/c2ccc([N+](=O)[O-])cc2)n1CCCO`, the inhibition is -2.58% (inactive).
Consider `Cc1cnc(=O)[nH]c1SCc1ccc([N+](=O)[O-])cc1`, for which the inhibition is 9.19% (inactive).
As to `CCOC(=O)N1CCC(NC(=O)c2cc3sccc3n2CC)CC1`, the inhibition is -4.86% (inactive).
In the case of `Oc1cccc(/C=N/NC(=S)Nc2cccnc2)c1O`, the inhibition is -2.88% (inactive).
Take `CCN(CC)c1ccc(/C=N/Nc2cccc(C)c2)c(O)c1`: the inhibition is 7.27% (inactive).
Same read-out and setting: in the case of `Oc1c(Br)cc(Br)cc1/C=N/Nc1ccc(Cl)nn1` it was 7.11% (inactive).
On to `Oc1ccc(/C=N/Nc2ccc(Cl)nn2)cc1O`, for which the inhibition is 2.61% (inactive).
With `Oc1ccc(/C=N/NC(=S)Nc2cccnc2)c(O)c1`, the inhibition is -3.64% (inactive).
For the molecule `Cc1cccc(N/N=C/c2ccccc2O)c1`, the inhibition is -8.43% (inactive).
Take `COc1ccc(CCC(=O)N2CCN(C3CCCCC3)CC2)cc1`: the inhibition was -7.21% (inactive).
Still for that read-out and setting: in the case of `CC(=O)N1CCN(Cc2nc3cc(NC(=O)c4ccccc4C)ccc3n2C)CC1` it was -0.69% (inactive); in that of `Cc1cc2ncn(C3CC(O)C(CO)O3)c2cc1C` (stereo not given), 2.33% (inactive); in that of `COc1ccc(-c2nn(-c3ccccc3)cc2/C=N/NC(=O)c2cccc(S(=O)(=O)Nc3ccccc3OC)c2)cc1`, -3.64% (inactive).
Turning to `C=CCc1cccc2cc(C(=O)N3CCN(C(=O)c4ccccc4)CC3)c(=O)oc12`, the inhibition was -4.98% (inactive).
With `C[C@@H]1CN([C@@H](C)CO)S(=O)(=O)c2ccc(Br)cc2O[C@H]1CN(C)C(=O)c1ccncc1`, the inhibition was -4.96% (inactive).
On the same count and under the same terms, for `Cc1ccc(/C=C2\NC(=S)NC2=O)cc1[N+](=O)[O-]` the value was 3.12% (inactive).
Consider `O=C(c1ccc(N2CCOCC2)c([N+](=O)[O-])c1)N1CCN(c2ccccc2)CC1`, for which the inhibition was -9.43% (inactive).
Consider `CC(C)CN(CC(C)C)c1ccc(/C=N/n2cnnc2)cc1[N+](=O)[O-]`, for which the inhibition was -1.82% (inactive).
As to `O=C1NC(=S)N/C1=C\c1cccc([N+](=O)[O-])c1`, the inhibition is 2.76% (inactive).
The same measure, in the same setting: for `CN(C)c1ccc(/C=N/NC(N)=S)cc1[N+](=O)[O-]` the value was -11.3% (inactive); for `O=C1NC(=O)/C(=C\c2ccc(Oc3ccc([N+](=O)[O-])cn3)cc2)S1`, 10.2% (inactive).
For the molecule `COc1ccc(N2CCN(C(=O)c3ccccc3)CC2)c([N+](=O)[O-])c1`, the inhibition is 0% (inactive).
Take `O=C1c2ccccc2C(=O)N1/N=C/c1ccc(Oc2ccc([N+](=O)[O-])cn2)cc1`: the inhibition is -2.91% (inactive).
Same read-out and setting: for `COc1ccc(NC(=O)C2CCCN(C(=O)c3ccc(Cl)cc3)C2)cc1S(=O)(=O)N(C)C` (stereo not given) the value was -6.34% (inactive); for `CCOc1ccc(NC(=O)c2ccc3c(c2)N(Cc2ccc(F)cc2)C(=O)CS3=O)cc1` (stereo not given), -7.95% (inactive).
Regarding `COCCN(C(=S)Nc1ccc(Cl)cc1OC)C1CCN(C(C)=O)CC1`, the inhibition is -5.17% (inactive).
In the case of `Cc1cc2c(cc1S(=O)(=O)N1CCOCC1)NC(=O)CO2`, the inhibition was -0.83% (inactive).
For the molecule `COc1ccc(S(=O)(=O)NCC2CCCO2)cc1NC(=O)c1ccc(Cl)cc1` (stereo not given), the inhibition is -0.72% (inactive).
The same measure, in the same setting: for `C[C@@H]1CN([C@H](C)CO)C(=O)c2cc(NS(=O)(=O)c3cn(C)cn3)ccc2O[C@H]1CN(C)C(=O)Nc1ccccc1` the value was -1.59% (inactive); for `Cc1ccc(C(=O)NC(=S)Nc2ccc(N3CCOCC3)cc2)c(C)c1`, -1.43% (inactive).
With `COc1cccc(N(C(=O)c2snc(C(N)=O)c2N)C(C(=O)NCC2CCCO2)c2ccc(F)cc2)c1` (stereo not given), the inhibition is -6.68% (inactive).
`O=C1Nc2ccccc2/C1=C/c1ccc([N+](=O)[O-])cc1`: the inhibition is -15.7% (inactive).
On to `O=C1NC(=O)c2cc(Oc3ccc([N+](=O)[O-])cc3)ccc21`, for which the inhibition is 0.39% (inactive).
In the case of `CN(C)c1ccc(/C=N/N=C(N)N)cc1[N+](=O)[O-]`, the inhibition was -2.95% (inactive).
Regarding `CN(C)c1ccc(/C=C/C(=O)c2ccccc2)cc1[N+](=O)[O-]`, the inhibition is 7.8% (inactive).
Turning to `COc1ccc(C=O)cc1OS(=O)(=O)c1ccccc1[N+](=O)[O-]`, the inhibition is 11% (inactive).
With `COc1cc(C=O)ccc1OS(=O)(=O)c1ccccc1[N+](=O)[O-]`, the inhibition is -9.17% (inactive).
Regarding `CC(C)(C)NC(=O)CN(C(=O)C1CSC(=O)C1)c1ccccc1F` (stereo not given), the inhibition was -7.12% (inactive).
Still for that read-out and setting: in the case of `O=C(O)c1ccc(NC(=O)c2cccc(C(=O)Nc3ccc(C(=O)O)cc3)n2)cc1` it was -1.63% (inactive); in that of `Cc1ncn(-c2ccccc2)c1-c1ccccc1`, 0% (inactive); in that of `CCN(CC)S(=O)(=O)c1ccc(OC)c(NS(=O)(=O)c2cccc(C(=O)O)c2)c1`, 7.95% (inactive).
Same read-out and setting: for `COC(=O)Cn1cc(C(=O)OC)c2ccccc21` the value was -2.39% (inactive); for `CC(=O)n1cc(CO)c2ccccc21`, -0.72% (inactive).
Still for that read-out and setting: for `CC(=O)n1cc(/C=C2/N=C(c3ccccc3)OC2=O)c2ccccc21` the value was 19.9% (inactive); for `CN=C1S/C(=C\c2cn(CC(=O)OC)c3ccccc23)C(=O)N1C`, -17.1% (inactive).
Turning to `COc1ccc(/C=N/NC(=O)c2ccc(O)cc2O)cc1CSc1ccccn1`, the inhibition was 2.91% (inactive).
The same measure, in the same setting: for `CCOC(=O)c1c(NC(=O)CSc2nnnn2C)sc(C)c1C` the value was -3.98% (inactive); for `Cc1ccc(C2NC(=S)N3C(c4ccc(C)cc4)NC(=S)N23)cc1` (stereo not given), -0.57% (inactive); for `Cc1ccc(NC(=O)c2ccccc2-c2ccccc2C(=O)O)cc1C`, -2.19% (inactive).
`O=C(Nc1ccc2c(c1)C(=O)c1ccccc1-2)c1ccccc1`: the inhibition was -0.39% (inactive).
Same read-out and setting: for `COc1cccc(NC(=O)c2ccccc2-c2ccccc2C(=O)O)c1` the value was -10.1% (inactive); for `CC(=O)Nc1ccc(-c2nc3cc(Cl)ccc3o2)cc1`, 0% (inactive); for `CCn1c2ccccc2c2cc(NC(C)=O)ccc21`, 4.77% (inactive).
The same measure, in the same setting: for `O=C(O)c1ccccc1-c1ccccc1C(=O)Nc1cccc(-c2nc3ccccc3o2)c1` the value was 8.19% (inactive); for `CCn1c2ccccc2c2cc(NC(=O)c3ccccc3[N+](=O)[O-])ccc21`, 1.28% (inactive).
As for `COc1ccc(NC(=O)c2ccccc2-c2ccccc2C(=O)O)cc1`, the inhibition is -8.51% (inactive).
Take `CCN(CC)S(=O)(=O)c1cccc(NC(=O)COC(=O)/C=C/c2cccs2)c1`: the inhibition is -2.65% (inactive).
As for `O=C(O)C1CCN(C(=O)Cc2ccccc2)CC1`, the inhibition was 2.22% (inactive).
`c1ccc(C2CC(c3ccccc3)C(c3ccccc3)N2)cc1` (stereo not given): the inhibition was -3.92% (inactive). The inhibition under setting [1] was -2.44%.
As to `CCCOc1ccccc1N/C(=N/c1nc(C)cc(C)n1)NC(=O)Nc1ccc(Cl)cc1`, the inhibition is -4.07% (inactive).
The same measure, in the same setting: for `Oc1ccc(C[C@H]2CNCCN2CCc2cccc3ccccc23)cc1` the value was 6.4% (inactive).

Source of the values: PubChem BioAssay AID588689 (Southern Research Specialized Biocontainment Screening …, 2011).
